Data on 14 compounds can be found in PubChem BioAssay (EPA / NIEHS).

Assay [1] deals with Retinoic acid receptor alpha (Homo sapiens) (UniProt P10276). The experiment in a line: ATG_DR5_RAR_CIS: Attagene CIS-FACTORIAL HepG2 Assay for human Retinoic Acid Receptor Alpha (RARE), DR5 submotif (AID 2282934; active means hit-call score of the fitted dose curve at least 0.9, where 1 is the maximum; inactive means score below 0.9;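 on AC50: reporter responds to endogenous RAR alpha beta and gamma in HepG2 not RARA alone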). To be noted: HepG2 Attagene cis-factorial RARE DR5 reporter, mRNA; actives raise or lower the signal. Put shortly:
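After 24 h of chemical exposure, transiently transfected HepG2 cells were lysed for total RNA; the DR5-regulated reporter transcript was quantified via RT-PCR and capillary electrophoresis, with activity fitted bidirectionally against DMSO.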

Assay [2] in a line: ATG_M_19_TRANS: Attagene TRANS-FACTORIAL HepG2 Assay for M19 Transcription Factor (Internal Marker) (AID 2282974). To be noted: HepG2 Attagene TRANS-FACTORIAL M19 internal marker reporter. Summed up:
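Cells: human HepG2, transiently transfected with multiplexed reporter transcription units. Exposure: 24 h. Detection: RT-PCR of reporter mRNA with capillary electrophoresis. Analysis: gain-of-signal vs DMSO.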

Assay [3] addresses human RAR-related Orphan Receptor beta (RORb), RORB (gene 6096) (UniProt Q92753). Kind of assay: ATG_RORb_TRANS: Attagene TRANS-FACTORIAL HepG2 Assay for human RAR-related Orphan Receptor beta (RORb) (AID 2283010). Summed up: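 HepG2 cells transiently transfected with GAL4-UAS reporter units expressing chimeric NR-Gal4 protein; reporter mRNA measured 24 h after dosing by RT-PCR, 6-FAM labelling and capillary electrophoresis. Gain-of-signal fitted relative to DMSO baseline.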

A short description of assay [4]: TOX21_p53_BLA_p4_viability: Viability Assessment in the Tox21 HCT-116 p53 Agonism Beta-lactamase Assay, Phase 4 (AID 2283597).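 Further: hits lower the luminescence signal meaning cytotoxicity.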 Summed up:
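HCT-116 p53-bla cells, 4000/well, dosed after 5 h attachment and incubated 16 h at 37 °C, 5% CO2. Viability from CellTiter-Glo ATP luminescence after 30 min at room temperature, taken after the beta-lactamase read; loss of signal indicates cytotoxicity.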

Assay [5] concerns the target Estrogen-related receptor gamma (Homo sapiens) (UniProt P62508). The experiment in a line: ATG_ERRg_TRANS: Attagene TRANS-FACTORIAL HepG2 Assay for human Estrogen-Related Receptor gamma (ERRg) (AID 2282977).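 Further: hits increase reporter signal over DMSO so potencies reflect activators.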 To be noted: HepG2 Attagene TRANS reporter, ERRg transactivation. Summed up: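 HepG2 cells transiently transfected with multiplexed GAL4-UAS reporter units driven by chimeric NR-Gal4 proteins; 24 h exposure. Reporter mRNA quantified by RT-PCR, fluorescent labelling, HpaI digestion and capillary electrophoresis; gain of signal vs DMSO.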

Assay [6] concerns the target Oxysterols receptor LXR-beta (Homo sapiens) (UniProt P55055). Kind of assay: ATG_LXRb_TRANS: Attagene TRANS-FACTORIAL HepG2 Assay for human Liver X Receptor beta (LXRb) (AID 2282981). To be noted: HepG2 Attagene TRANS GAL4-LXRb reporter, mRNA. Put shortly:
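HepG2 cells transiently transfected with GAL4-UAS reporter units for chimeric NR-Gal4 proteins, dosed for 24 h. Reporter transcripts measured by RT-PCR and capillary electrophoresis; gain-of-signal fitting relative to DMSO.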

The target in assay [7] is human Peroxisome Proliferator-activated Receptor delta (PPARd), PPARD (gene 5467) (UniProt Q03181). Kind of assay: ATG_PPARd_TRANS: Attagene TRANS-FACTORIAL HepG2 Assay for human Peroxisome Proliferator-activated Receptor delta (PPARd) (AID 2283002). Put shortly:
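Fluorescence from capillary electrophoresis of labelled RT-PCR reporter fragments gives the signal; DMSO sets baseline. Cells: HepG2 transiently carrying GAL4-UAS reporter units plus chimeric nuclear receptor-Gal4 proteins, exposed to chemicals for 24 h.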

The target of assay [8] is Peroxisome proliferator-activated receptor gamma (Homo sapiens) (UniProt P37231). The experiment in a line: ATG_PPARg_TRANS: Attagene TRANS-FACTORIAL HepG2 Assay for human Peroxisome Proliferator-activated Receptor-gamma (PPARg) (AID 2283007). Summed up: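 A TRANS-format multiplexed reporter assay measures activity of an exogenous chimeric NR-Gal4 protein in HepG2 cells. After 24 h of chemical exposure, reporter transcripts are amplified, fluorescently labelled and sized by capillary electrophoresis, with gain of signal scored against DMSO.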

Assay [9] concerns the target human RAR-related Orphan Receptor gamma (RORg), RORC (gene 6097) (UniProt P51449). Kind of assay: ATG_RORg_TRANS: Attagene TRANS-FACTORIAL HepG2 Assay for human RAR-related Orphan Receptor gamma (RORg) (AID 2283011). Put shortly: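 HepG2 cells transiently transfected with GAL4-UAS reporter units and chimeric RORg-Gal4 construct; after 24 h chemical exposure, reporter mRNA measured by RT-PCR with fluorescent capillary electrophoresis, gain of signal fitted against DMSO.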

Assay [10] deals with human Thyroid Receptor alpha (THRa1), THRA (gene 7067) (UniProt P10827). The experiment in a line: ATG_THRa1_TRANS: Attagene TRANS-FACTORIAL HepG2 Assay for human Thyroid Receptor alpha (THRa1) (AID 2283014). Put shortly: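 HepG2 cells transiently transfected with chimeric NR-Gal4 and GAL4-UAS reporter units, dosed 24 h. Reporter mRNA quantified by RT-PCR, fluorescent labeling, HpaI digestion and capillary electrophoresis; gain-of-signal fit versus DMSO.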

Assay [11] in a line: ACEA_ER_AUC_viability: ACEA Biosciences xCELLigence Real-Time Cell Analysis on Estrogen Receptor Agonism for Viability (AID 2283782).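 Further: continuous compound exposure with impedance area under curve over 80 h; hit means loss of impedance signal meaning reduced cell growth or viability.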 Summed up: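 T47D cells preconditioned in phenol red-free RPMI with charcoal-stripped FBS, then dosed with 8-point 1:4 series from 100 uM (up to 0.5% DMSO). Impedance monitored up to ~80 h; area-under-curve loss versus DMSO taken as viability.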

A short description of assay [12]: CCTE_Harrill_HTTr_Viability_MCF7: CCTE's 6-hour Cell Viability Assessment for the High-Throughput Transcriptomics (HTTr) Platform, in MCF-7 cells cultured in DMEM + 10% fetal bovine serum, Harrill Lab (AID 2284010; active means hit-call score of the fitted dose curve at least 0.9, where 1 is the maximum; inactive means score below 0.9). Put shortly:
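MCF-7 cells in DMEM + 10% FBS, 384-well, exposed 6 h to an eight-point dilution series. Membrane integrity scored by high-content imaging of propidium iodide exclusion; bidirectional fit versus DMSO.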

A short description of assay [13]: CCTE_Harrill_HTTr_Apoptosis_MCF7: CCTE's 6-hour Apoptosis Assessment for the High-Throughput Transcriptomics (HTTr) Platform, in MCF-7 cells cultured in DMEM + 10% fetal bovine serum, Harrill Lab (AID 2284011; active means hit-call score of the fitted dose curve at least 0.9, where 1 is the maximum; inactive means score below 0.9). Put shortly: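 MCF-7 cells in DMEM + 10% FBS exposed 6 h to chemicals over an eight-point dilution series. Caspase-3/7 activation imaged by high-content CellEvent Green staining; fitted bidirectionally versus DMSO.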

In assay [14] the target is Nuclear receptor subfamily 4 group A member 2 (Homo sapiens) (UniProt P43354). The experiment in a line: ATG_NURR1_TRANS: Attagene TRANS-FACTORIAL HepG2 Assay for human Nuclear Receptor Related Protein 1 (NURR1) (AID 2282985). To be noted: HepG2 Attagene TRANS reporter, mRNA readout. Put shortly:
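HepG2 cells transiently transfected with NURR1-Gal4 chimera and GAL4-UAS reporter units; after 24 hr compound exposure, reporter mRNA quantified by RT-PCR and capillary electrophoresis; gain of signal fitted against DMSO.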

A short description of assay [15]: ATG_GAL4_TRANS: Attagene TRANS-FACTORIAL HepG2 Assay for GAL4 (Internal Marker) (AID 2282976). To be noted: HepG2 Attagene TRANS GAL4 internal marker reporter. Summed up: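 Background-control readout: GAL4-UAS reporter transcript in transiently transfected HepG2 cells after 24 h compound exposure. Measured by RT-PCR, 6-FAM primer extension, HpaI digest and capillary electrophoresis; gain-of-signal fit versus DMSO.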

For assay [16], the target named is Oxysterols receptor LXR-alpha (Homo sapiens) (UniProt Q13133). Kind of assay: ATG_LXRa_TRANS: Attagene TRANS-FACTORIAL HepG2 Assay for human Liver X Receptor alpha (LXRa) (AID 2282980). To be noted: HepG2 Attagene TRANS reporter, LXRa transactivation. Summed up: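 HepG2 cells transiently transfected with GAL4-UAS reporter units for chimeric NR-Gal4 proteins, exposed to chemicals for 24 h. Reporter mRNA quantified by RT-PCR and capillary electrophoresis; gain of signal fitted relative to DMSO.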

The target of assay [17] is Retinoic acid receptor RXR-alpha (Homo sapiens) (UniProt P19793). The experiment in a line: ATG_RXRa_TRANS: Attagene TRANS-FACTORIAL HepG2 Assay for human Retinoid X Receptor alpha (RXRa) (AID 2283012). Put shortly:
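HepG2 cells transiently transfected with GAL4-UAS reporter units and chimeric RXRa-Gal4 protein, treated 24 h. Reporter mRNA measured by RT-PCR, fluorescent labelling, HpaI digestion and capillary electrophoresis. Induction fitted against DMSO.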

Assay [18] has as its target Nuclear receptor subfamily 1 group I member 3 (Homo sapiens) (UniProt Q14994). Kind of assay: ATG_CAR_TRANS: Attagene TRANS-FACTORIAL HepG2 Assay for human Constitutive Androstane Receptor (CAR) (AID 2282969).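 Further: activators raise reporter mRNA above DMSO so AC50 marks induction.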 As to conditions: HepG2 Attagene TRANS-FACTORIAL CAR reporter. Put shortly:
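HepG2 cells transiently transfected with GAL4-UAS reporter units; TRANS format reads activity of exogenous chimeric NR-Gal4 protein. After 24 h dosing, reporter mRNA quantified by RT-PCR, 6-FAM labelling and capillary electrophoresis; gain of signal fitted against DMSO.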

The nature of assay [19]: ATG_M_32_TRANS: Attagene TRANS-FACTORIAL HepG2 Assay for M32 Transcription Factor (Internal Marker) (AID 2282984). As to conditions: HepG2 Attagene TRANS M32 internal marker reporter. Put shortly:
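HepG2 cells transiently transfected with GAL4-UAS reporter units, dosed for 24 hours. Reporter mRNA quantified by RT-PCR, 6-FAM labelling, HpaI digestion and capillary electrophoresis; internal-marker signal fitted upward relative to DMSO.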

Results filed as inconclusive are left out. The source made the active and inactive calls. How the source made its calls, unless noted: active means hit-call score of the fitted dose curve at least 0.9, where 1 is the maximum; inconclusive means response in the unintended direction; inactive means score below 0.9.

Sequence of Nuclear receptor subfamily 1 group I member 3 (Homo sapiens) (Q14994 whole entry, looked up, the tested form may be a part): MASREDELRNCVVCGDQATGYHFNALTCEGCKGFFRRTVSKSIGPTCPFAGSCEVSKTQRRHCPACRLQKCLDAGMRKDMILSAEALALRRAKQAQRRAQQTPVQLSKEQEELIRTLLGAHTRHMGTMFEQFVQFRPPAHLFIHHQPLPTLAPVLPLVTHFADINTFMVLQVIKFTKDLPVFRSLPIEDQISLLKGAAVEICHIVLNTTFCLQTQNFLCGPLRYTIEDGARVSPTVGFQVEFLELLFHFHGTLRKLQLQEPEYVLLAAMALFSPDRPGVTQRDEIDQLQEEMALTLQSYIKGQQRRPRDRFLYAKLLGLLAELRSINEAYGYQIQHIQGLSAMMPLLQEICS
Sequence of human Thyroid Receptor alpha (THRa1), THRA (gene 7067) (P10827 whole entry, looked up, the tested form may be a part): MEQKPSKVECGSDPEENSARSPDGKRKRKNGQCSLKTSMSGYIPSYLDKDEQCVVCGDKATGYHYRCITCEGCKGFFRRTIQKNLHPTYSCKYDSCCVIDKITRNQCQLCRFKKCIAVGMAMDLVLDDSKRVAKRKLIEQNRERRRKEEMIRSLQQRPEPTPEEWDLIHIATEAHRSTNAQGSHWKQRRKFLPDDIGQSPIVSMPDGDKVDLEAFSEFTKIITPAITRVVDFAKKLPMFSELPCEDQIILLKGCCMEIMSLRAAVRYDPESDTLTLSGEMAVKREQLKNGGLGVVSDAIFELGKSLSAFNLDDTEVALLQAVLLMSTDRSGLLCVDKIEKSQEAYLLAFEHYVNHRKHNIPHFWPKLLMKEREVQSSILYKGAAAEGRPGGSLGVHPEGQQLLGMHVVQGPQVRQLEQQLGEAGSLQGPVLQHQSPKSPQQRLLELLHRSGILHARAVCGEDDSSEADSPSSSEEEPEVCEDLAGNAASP
Sequence of human RAR-related Orphan Receptor beta (RORb), RORB (gene 6096) (Q92753 whole entry, looked up, the tested form may be a part): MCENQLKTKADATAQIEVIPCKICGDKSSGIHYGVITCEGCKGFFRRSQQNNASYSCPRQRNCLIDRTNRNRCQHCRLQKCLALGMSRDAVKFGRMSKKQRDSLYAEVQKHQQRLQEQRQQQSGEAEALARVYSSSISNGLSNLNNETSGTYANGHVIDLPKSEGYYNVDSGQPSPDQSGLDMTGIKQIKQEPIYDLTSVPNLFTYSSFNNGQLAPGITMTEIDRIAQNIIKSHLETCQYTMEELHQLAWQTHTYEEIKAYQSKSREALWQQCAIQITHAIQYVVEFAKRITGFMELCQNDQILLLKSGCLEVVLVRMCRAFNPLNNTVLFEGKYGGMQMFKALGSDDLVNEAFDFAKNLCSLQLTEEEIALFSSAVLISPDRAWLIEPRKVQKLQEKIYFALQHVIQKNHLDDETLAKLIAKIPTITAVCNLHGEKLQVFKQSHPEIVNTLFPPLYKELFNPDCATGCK
Sequence of Nuclear receptor subfamily 4 group A member 2 (Homo sapiens) (P43354 whole entry, looked up, the tested form may be a part): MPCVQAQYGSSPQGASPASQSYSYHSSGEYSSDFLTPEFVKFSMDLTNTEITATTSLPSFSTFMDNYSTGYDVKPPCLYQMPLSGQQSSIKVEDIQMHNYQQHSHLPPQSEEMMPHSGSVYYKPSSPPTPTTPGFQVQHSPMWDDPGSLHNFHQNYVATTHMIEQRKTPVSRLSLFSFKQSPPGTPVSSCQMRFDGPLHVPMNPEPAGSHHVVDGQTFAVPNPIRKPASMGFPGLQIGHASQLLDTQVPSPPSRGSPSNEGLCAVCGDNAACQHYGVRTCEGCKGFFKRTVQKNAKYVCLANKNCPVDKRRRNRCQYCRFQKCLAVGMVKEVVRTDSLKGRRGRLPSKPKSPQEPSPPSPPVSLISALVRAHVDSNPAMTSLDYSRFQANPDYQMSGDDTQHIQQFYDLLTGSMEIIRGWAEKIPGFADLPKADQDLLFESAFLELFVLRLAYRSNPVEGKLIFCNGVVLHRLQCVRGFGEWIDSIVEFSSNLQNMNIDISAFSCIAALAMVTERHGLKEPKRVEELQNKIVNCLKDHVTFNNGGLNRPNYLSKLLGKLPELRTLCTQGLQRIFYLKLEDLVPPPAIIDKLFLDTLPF
Sequence of Retinoic acid receptor RXR-alpha (Homo sapiens) (P19793 whole entry, looked up, the tested form may be a part): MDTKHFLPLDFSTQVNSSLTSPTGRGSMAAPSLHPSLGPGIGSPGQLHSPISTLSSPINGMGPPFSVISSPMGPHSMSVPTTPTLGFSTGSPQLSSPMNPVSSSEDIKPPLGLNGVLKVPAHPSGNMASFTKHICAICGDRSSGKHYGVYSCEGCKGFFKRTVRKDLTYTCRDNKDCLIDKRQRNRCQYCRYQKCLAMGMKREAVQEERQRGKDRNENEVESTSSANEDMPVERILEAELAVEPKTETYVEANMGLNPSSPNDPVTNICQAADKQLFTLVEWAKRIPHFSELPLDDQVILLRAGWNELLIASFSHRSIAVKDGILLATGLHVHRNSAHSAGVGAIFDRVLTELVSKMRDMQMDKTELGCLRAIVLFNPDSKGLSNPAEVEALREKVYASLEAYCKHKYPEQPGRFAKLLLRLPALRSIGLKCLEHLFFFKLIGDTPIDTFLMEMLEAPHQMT
Sequence of human Peroxisome Proliferator-activated Receptor delta (PPARd), PPARD (gene 5467) (Q03181 whole entry, looked up, the tested form may be a part): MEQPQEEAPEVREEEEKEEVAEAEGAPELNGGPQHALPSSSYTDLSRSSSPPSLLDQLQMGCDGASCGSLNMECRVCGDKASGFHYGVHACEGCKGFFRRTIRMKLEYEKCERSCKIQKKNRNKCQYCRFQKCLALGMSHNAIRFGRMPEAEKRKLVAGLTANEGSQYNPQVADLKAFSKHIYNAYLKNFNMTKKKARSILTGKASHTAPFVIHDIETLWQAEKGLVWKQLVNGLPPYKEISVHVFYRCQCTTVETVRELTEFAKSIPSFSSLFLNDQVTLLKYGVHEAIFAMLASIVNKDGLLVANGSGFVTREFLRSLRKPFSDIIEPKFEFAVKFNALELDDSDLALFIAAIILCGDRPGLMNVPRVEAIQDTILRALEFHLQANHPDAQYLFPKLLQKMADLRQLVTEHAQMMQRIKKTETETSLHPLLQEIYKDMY
Sequence of Oxysterols receptor LXR-alpha (Homo sapiens) (Q13133 whole entry, looked up, the tested form may be a part): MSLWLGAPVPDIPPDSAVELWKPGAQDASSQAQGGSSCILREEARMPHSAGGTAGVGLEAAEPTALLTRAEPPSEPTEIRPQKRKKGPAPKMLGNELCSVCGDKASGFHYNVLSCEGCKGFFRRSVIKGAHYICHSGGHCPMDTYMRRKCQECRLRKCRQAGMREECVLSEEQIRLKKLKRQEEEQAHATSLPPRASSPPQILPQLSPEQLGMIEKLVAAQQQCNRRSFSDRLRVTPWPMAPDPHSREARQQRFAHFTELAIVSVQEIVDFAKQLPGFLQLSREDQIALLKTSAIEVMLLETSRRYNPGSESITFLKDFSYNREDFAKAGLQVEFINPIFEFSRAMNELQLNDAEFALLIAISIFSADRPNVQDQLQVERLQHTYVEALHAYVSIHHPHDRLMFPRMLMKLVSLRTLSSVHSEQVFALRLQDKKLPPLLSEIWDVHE
Sequence of human RAR-related Orphan Receptor gamma (RORg), RORC (gene 6097) (P51449 whole entry, looked up, the tested form may be a part): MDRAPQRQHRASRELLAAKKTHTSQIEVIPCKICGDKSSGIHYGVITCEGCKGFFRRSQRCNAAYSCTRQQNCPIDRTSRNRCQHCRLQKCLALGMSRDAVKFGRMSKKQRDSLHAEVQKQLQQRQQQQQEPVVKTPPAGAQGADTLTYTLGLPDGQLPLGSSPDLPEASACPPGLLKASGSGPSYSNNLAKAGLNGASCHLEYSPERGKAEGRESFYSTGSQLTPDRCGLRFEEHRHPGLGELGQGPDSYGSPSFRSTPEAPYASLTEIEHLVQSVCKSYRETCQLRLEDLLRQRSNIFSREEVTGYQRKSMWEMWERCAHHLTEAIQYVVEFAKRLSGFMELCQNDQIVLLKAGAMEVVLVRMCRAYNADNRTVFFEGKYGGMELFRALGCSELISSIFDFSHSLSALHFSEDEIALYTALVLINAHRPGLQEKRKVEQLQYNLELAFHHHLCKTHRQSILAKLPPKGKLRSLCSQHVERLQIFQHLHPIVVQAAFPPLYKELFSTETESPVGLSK
Sequence of Oxysterols receptor LXR-beta (Homo sapiens) (P55055 whole entry, looked up, the tested form may be a part): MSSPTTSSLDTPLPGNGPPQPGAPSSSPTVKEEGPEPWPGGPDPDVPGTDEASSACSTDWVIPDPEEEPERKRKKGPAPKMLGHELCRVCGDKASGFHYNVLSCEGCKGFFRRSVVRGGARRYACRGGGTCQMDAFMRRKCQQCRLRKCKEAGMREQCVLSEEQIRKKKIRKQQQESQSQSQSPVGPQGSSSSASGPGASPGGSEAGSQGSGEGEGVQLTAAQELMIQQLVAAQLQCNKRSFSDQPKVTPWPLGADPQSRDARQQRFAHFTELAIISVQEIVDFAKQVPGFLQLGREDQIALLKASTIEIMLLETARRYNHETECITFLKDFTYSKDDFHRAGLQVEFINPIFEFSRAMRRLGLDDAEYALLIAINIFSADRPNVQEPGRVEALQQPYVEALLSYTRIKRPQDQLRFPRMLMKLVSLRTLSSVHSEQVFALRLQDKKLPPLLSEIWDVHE
Sequence of Estrogen-related receptor gamma (Homo sapiens) (P62508 whole entry, looked up, the tested form may be a part): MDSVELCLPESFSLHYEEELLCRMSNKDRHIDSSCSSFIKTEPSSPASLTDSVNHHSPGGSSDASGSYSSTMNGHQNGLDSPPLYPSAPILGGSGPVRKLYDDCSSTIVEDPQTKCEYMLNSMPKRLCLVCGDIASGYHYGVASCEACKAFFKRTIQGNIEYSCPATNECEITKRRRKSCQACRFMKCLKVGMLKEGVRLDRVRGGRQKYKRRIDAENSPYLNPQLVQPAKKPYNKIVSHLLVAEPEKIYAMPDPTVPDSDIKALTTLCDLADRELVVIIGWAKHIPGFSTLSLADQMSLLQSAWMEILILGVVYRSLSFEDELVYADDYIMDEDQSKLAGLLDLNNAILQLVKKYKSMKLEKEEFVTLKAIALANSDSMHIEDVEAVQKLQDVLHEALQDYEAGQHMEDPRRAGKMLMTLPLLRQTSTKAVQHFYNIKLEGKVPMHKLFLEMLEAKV

On to `Cc1ccccc1S(=O)(=O)O`, for which the compound was called inactive in assay [1], in [2], in assay [3] and in assay [4].

Take `O=C(Oc1ccccc1)c1ccccc1`: the call in [1], in assay [2], in assay [5], in assay [6], in assay [7] and in assay [8] was inactive. For the same compound, the call in assay [3], in assay [9], in [10], in assay [11], in [12] and in assay [13] was inactive.

In the case of `CCCC(=O)OC`, the compound was called inactive in assay [1], in assay [6], in assay [14], in assay [8] and in assay [9].

As to `Nc1nnc(-c2ccc([N+](=O)[O-])o2)o1`, the compound was classed as inactive in assay [1], in [2], in assay [6], in [14], in [7] and in [8]. Besides, in assay [4], the compound was classed as inactive.

As to `Cc1cc2nc3c(=O)[nH]c(=O)nc-3n(C[C@H](O)[C@H](O)[C@H](O)CO)c2cc1C`, the result in assay [1], in assay [2], in assay [15], in assay [16], in assay [6] and in assay [3] was inactive. The outcome in assay [9], in [17], in assay [10], in assay [4], in assay [12] and in assay [13] was inactive. Further, the AC50 in [11] is 47 µM (active).

As to `CC/C=C\CC/C=C/C(OCC)OCC`, the outcome in assay [1], in [18], in assay [14], in assay [7], in assay [3] and in [9] was inactive. Moreover, the call in [10] and in assay [4] was inactive. For the same compound, in assay [11], the AC50 is 82.5 µM (active).

As to `Clc1ccccn1`, the outcome in assay [1], in [2], in assay [15], in [9], in assay [10] and in assay [11] was inactive. The outcome in [12] and in assay [13] was inactive.

Turning to `CCC(C)NC(N)=O` (stereo unspecified), the outcome in [18], in assay [16], in [14], in assay [3], in assay [9] and in [17] was inactive. Also, the call in [4] was inactive. In [11], the AC50 was 50 µM (active).

In the case of `C=C(C)C(=O)OCCCCCC`, the outcome in assay [1], in assay [15], in [5], in [16], in [6] and in assay [19] was inactive. Moreover, the compound was classed as inactive in assay [14], in assay [8], in assay [3], in [10] and in assay [4].

For the compound `C=C(C)C(=O)OCC1CCCO1` (stereo unspecified), the compound was called inactive in assay [1], in [18], in [19], in assay [7], in assay [17] and in assay [10]. Moreover, the outcome in assay [11] was inactive.

Turning to `CN1CCCC1`, the result in [1], in [18], in assay [15], in [5], in assay [16] and in assay [14] was inactive. Besides, the result in assay [9], in [17], in [10] and in assay [11] was inactive.

Regarding `CCCCCCC1CCCC(=O)O1` (stereo unspecified), the call in assay [1], in [15], in [16], in assay [14], in assay [17] and in assay [4] was inactive. In assay [11], the outcome was inactive. Also, the AC50 in [7] is 52.6 µM (active).

Take `CC=CC(=O)O`: the outcome in assay [1], in assay [2], in [15], in assay [5], in [9] and in [17] was inactive. The call in [10] and in assay [11] was inactive.

As for `Cc1cc(O)cc(C)c1Cl`, the AC50 in assay [1] was 79.6 µM (active); in assay [11], 81.1 µM (active). Further, the compound was called inactive in assay [15], in assay [16], in assay [19], in assay [14], in assay [7] and in assay [8]. In addition, the outcome in assay [17], in assay [12] and in assay [13] was inactive.

The AC50 is the concentration at which the activity in the assay is half-maximal.
